Source: PubChem (The Scripps Research Institute Molecular Screening Center)
The list is not random: actives were taken first. Their share in the collection is about 3.5%.
FBW7 act – activators of human E3 ligase FBW7; Q969H0; AlphaScreen FBW7–phospho-cyclin E peptide binding, activator screen; normalized activity (activation), % at 26.1 µM; 0.13% of 650,000 active; in the data active means normalized activity above about 1.9%;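 further: purified mutant Fbw7 with reduced substrate affinity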
TEAD-YAP inh – TEAD-YAP interaction inhibition; inhibition, % at 9.12 µM; 1.4% of 640,000 active; HEK-TIYL cells, TEAD-Gal4/YAP UAS-luciferase luminescence; in the data active means inhibition above about 32%;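 further: 0% = median of test compound wells and 100% = reference inhibitor wells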
MITF primary – human MITF inhibition, primary screen; O75030; AlphaScreen MITF homodimerization, bead proximity signal; inhibition, % at 2.6 µM; 0.91% of 650,000 active; AID 1259374; in the data active means inhibition above about 50%;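 further: 0% = vehicle wells with protein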
Target sequence (O75030 whole entry, looked up): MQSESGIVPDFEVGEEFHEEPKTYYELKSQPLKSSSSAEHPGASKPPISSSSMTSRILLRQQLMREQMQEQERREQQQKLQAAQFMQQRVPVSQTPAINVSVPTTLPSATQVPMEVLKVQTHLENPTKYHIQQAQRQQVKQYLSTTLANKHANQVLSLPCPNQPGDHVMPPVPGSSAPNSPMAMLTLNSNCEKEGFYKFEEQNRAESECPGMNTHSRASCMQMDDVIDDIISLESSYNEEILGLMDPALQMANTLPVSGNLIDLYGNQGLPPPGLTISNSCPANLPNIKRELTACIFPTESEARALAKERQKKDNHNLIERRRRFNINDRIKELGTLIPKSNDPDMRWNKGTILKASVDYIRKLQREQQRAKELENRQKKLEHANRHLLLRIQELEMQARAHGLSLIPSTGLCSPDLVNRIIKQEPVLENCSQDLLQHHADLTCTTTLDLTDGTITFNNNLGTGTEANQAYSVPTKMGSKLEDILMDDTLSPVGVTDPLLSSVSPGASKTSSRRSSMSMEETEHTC
GPR151 ag – human GPR151 activation. Q8TDV0. PathHunter beta-arrestin GPR151 cells, luminescence. activation, % at 11.2 µM. 1% of 650,000 active. AID 1508602; in the data active means activation above about 4.9%;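 further: 0% = median of compound wells and 100% = cells with positive control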
MITF inh conf – confirmation of human MITF inhibitors; shares compounds with MITF primary; AlphaScreen MITF homodimerization, biotin/His-MITF beads; inhibition, % at 2.6 µM; 16% of 4,700 active; AID 1259372;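 active means inhibition above a cutoff derived from the DMSO control wells, cut at about 28% in these data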;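 further: 0% = MITF dimer wells with DMSO only; inhibitors lower the bead chemiluminescence by keeping MITF from dimerizing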
AlphaScreen DR – AlphaScreen optical interference, dose response counter-screen; shares compounds with MITF primary; 6% of 480 active; IC50, µM; AlphaScreen optical interference counterscreen, cell-free; call rule not given here
AlphaScreen intf2 – optically interferes with AlphaScreen signal; shares compounds with MITF primary; AID 1259376; LysRS AlphaScreen counterscreen, signal interference, triplicate; inhibition, % at 2.6 µM; 7.6% of 4,700 active;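 active means inhibition above a cutoff derived from the DMSO control wells, cut at about 30% in these data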
Numbers without * were called inactive; nt = no result shown.

SMILES	FBW7 act	TEAD-YAP inh	MITF primary	GPR151 ag	MITF inh conf	AlphaScreen intf2	others
C/C=C/c1ccc(OCCCCNCCN2CCOCC2)c(OC)c1	0	10	61*	2	3	17
O=C(NC(Cc1ccc(OC(F)F)cc1)C(=O)O)OCc1ccccc1 (stereo not drawn)	0	-9	4	0	nt	nt
COC(=O)c1ccc2c(=O)n(Cc3ccc(C(=O)NC4CCCC4)cc3)c(=S)[nH]c2c1	0	-4	-12	0	nt	nt
C(=N\Nc1nnnn1-c1cccc2ccccc12)/c1ccc(OCc2ccccn2)cc1	0	14	69*	0	-2	9
COc1ccc(CN2CCN(C(=O)c3ccncc3)CC2)cc1	0	-1	75*	2	4	16
COC(=O)c1c(NC(=O)CCN2CCN(C)CC2)sc2c1CCC2	0	5	90*	1	5	7
CCc1ccc(CN2CCN(C(=O)c3ccccc3F)CC2)cc1	0	16	51*	0	8	10
Cc1cccc2cc(CN(CCc3ccccc3)C(=O)c3ccncc3)c3nnnn3c12	1	-2	12	-1	nt	nt
CCN1CCN(CCOc2ccc(F)cc2)CC1	0	9	81*	3	10	18
CCOc1ccccc1C(=O)ON1C(=O)c2ccccc2C1=O	0	8	16	-1	nt	nt
COc1ccc(NC(=O)/C(C#N)=C/c2ccc(Br)o2)cc1	0	-14	9	0	nt	nt
c1ccc(Oc2cccc(OCCn3cncn3)c2)cc1	0	-10	67*	5	-2	6
COc1cc(/C=C(/C#N)C(=O)NCC2CCCO2)ccc1OCc1ccc(C(=O)O)cc1 (stereo not drawn)	0	-14	5	2	nt	nt
N#Cc1cc([N+](=O)[O-])ccc1NC(=O)COC(=O)c1cc(-c2ccco2)nc2ccccc12	0	3	51*	2	41*	-3	AlphaScreen DR=>7
CC(C)N(C)CCOC(=O)/C=C/c1ccco1	-1	-2	59*	-1	62*	7	AlphaScreen DR=>6.5
C=CCOC(=O)c1c2c(n3ccccc13)C(=O)c1ccccc1C2=O	0	10	18	-1	nt	nt
COCC(=O)NCCNc1nc2c(c(=O)n(C)c(=O)n2C)n1Cc1cc(C)ccc1C	0	6	77*	0	1	9
CSc1ccc(/C=N/OCn2nnc3ccccc3c2=O)cc1	0	-14	-2	4	nt	nt
COc1cccc(OC)c1C(=O)N1CCN(Cc2ccccc2Br)CC1	0	10	63*	1	2	7
Cc1ccc(CN2CCNC(=O)C2CC(=O)N2CCN(C(=O)c3cccs3)CC2)cc1 (stereo not drawn)	0	17	3	-2	nt	nt
O=C(O)/C=C/c1ccc([N+](=O)[O-])o1	0	4	60*	-1	64*	7	AlphaScreen DR=>11
Cc1nc2cc3c(cc2n1CCOc1ccccc1Cl)OCCO3	0	-7	9	-1	nt	nt
COC(=O)Cc1cc(=O)n(-c2nc3ccccc3[nH]2)[nH]1	-1	-8	94*	4	72*	99*
N#CC(C#N)=Cc1cccn1-c1ccc(C(=O)O)cc1	0	-3	63*	0	61*	4	AlphaScreen DR=>6.5
COc1ccc(C)cc1NC(=O)C(C(C)C)N1C(=O)c2ccccc2C1=O (stereo not drawn)	0	5	71*	0	0	-2
SMILES	FBW7 act	TEAD-YAP inh	MITF primary	GPR151 ag	MITF inh conf	AlphaScreen intf2	others
C=CCc1cc(C)ccc1OCCCCn1ccnc1	0	-7	74*	-1	35*	3	AlphaScreen DR=>6.5
COc1ccccc1N1CCN(C2CCN(Cc3ccc([N+](=O)[O-])cc3)CC2)CC1	0	14	57*	-1	-7	-5
Cc1cc(OCC(=O)Nc2ccc(-c3nc4cc(C(C)C)ccc4o3)cc2)cc(C)c1Cl	0	6	20	-1	nt	nt
Cc1ccc(C(C)(C)C)c(OCCOCCn2cncn2)c1	0	9	78*	1	0	5
C=CCNC(=O)COC(=O)c1cc(-c2ccco2)nc2ccccc12	0	6	57*	0	65*	0	AlphaScreen DR=>6.9
c1cc2c(cc1Cc1nn[nH]n1)OCO2	0	1	66*	1	4	-2
CC(C)N1CCN(C(=O)c2ccco2)CC1	0	3	51*	0	2	1
COC(=O)c1cc(S(=O)(=O)NCCCN(C)Cc2ccccc2)c[nH]1	1	3	56*	0	13	5
CCOc1ccc(CN2CCN(Cc3cc(OC)c(O)c(OC)c3)CC2)cc1	0	-14	56*	3	2	8
O=C(Nc1ccc(-c2ccc3nnc(-c4ccncc4)n3n2)cc1)c1ccc(Cl)cc1	0	8	8	2	nt	nt
COC(=O)c1ccccc1NC(=O)Nc1ccc(Cl)cc1	0	3	21	-1	nt	nt
CC(C)n1cnc2c(NCc3ccccc3)nc(-c3ccc(C(=O)N4CCN(C)CC4)cc3)nc21	0	-3	11	0	nt	nt
COc1ccc(NC(=O)c2cc(S(=O)(=O)N3CCOCC3)ccc2F)cc1	0	-2	7	0	nt	nt
Cc1ncc(CO)c(/C=N/NC(=S)Nc2ccc(F)cc2)c1O	-1	-2	85*	-2	15	23
Cc1c(C(=O)Nc2ccc(F)c(Cl)c2)sc2ncn(CC(=O)N3CC(C)CC(C)C3)c(=O)c12 (stereo not drawn)	0	-3	9	-1	nt	nt
Cc1cc(OCCN2CCOCC2)ccc1C(C)C	0	-39	59*	-2	2	3
Cc1nc2ccccn2c1C(=O)Nc1ccccc1	0	-12	13	0	nt	nt
COc1ccc(-c2noc(C3CCCN(C(=O)Nc4ccccc4OC)C3)n2)cc1 (stereo not drawn)	0	-60	-3	-2	nt	nt
COc1cc(CN2CCN(C(=O)c3cccc(OC)c3OC)CC2)cc(OC)c1O	0	1	39	0	nt	nt
COc1cccc(CN2CCN(Cc3cccc4ccccc34)CC2)c1	0	2	77*	2	-15	0
CC(NC(N)=O)c1ccc(-c2ccccc2)cc1 (stereo not drawn)	0	4	14	-1	nt	nt
O=C(Nc1ccccc1C(F)(F)F)c1cc([N+](=O)[O-])ccc1Cl	0	20	8	2	nt	nt
CC1=NN(c2cccc(C(=O)O)c2)C(=O)C1	0	-2	60*	0	14	25
Clc1ccc(-c2[nH]ncc2CNCc2cccnc2)cc1	0	4	58*	1	-9	-5
CC(C(=O)NC1CCCCC1)n1cccc1 (stereo not drawn)	0	8	-6	-2	nt	nt
Cc1cc(C)n2nc(C(=O)N/N=C/c3cc(Cl)cc(Br)c3O)nc2n1	0	20	29	0	nt	nt
COc1ccc(C(=O)N2CCN(Cc3ccccc3[N+](=O)[O-])CC2)cc1	0	7	54*	-1	-3	-7
COc1ccc(-n2nnc3c(N4CCN(C(=O)CC5CCCCC5)CC4)ncnc32)cc1	0	-3	1	2	nt	nt
